Test results reported in PubChem BioAssay AID652115 (Broad Institute, 2013).
In all, about 330,000 compounds went through this assay and about 3,800 (1.2%) were called active. This is one part of a sample in which actives are shown more often than they occur. Rule as the data show it: active = inhibition above about 15%; inconclusive = no clear call, values can overlap the other calls; inactive = below that.

Biological target: NAD-dependent protein deacylase sirtuin-5, mitochondrial (Homo sapiens) (UniProt Q9NXA8)
Assay: blockers of sirtuin-5 deacylase activity – biochemical, fluorescence imaging, single point, set 5, primary screen (AID 652115)
Settings: Purified SirT5, succinyl-peptide AMC, trypsin-coupled fluorescence; at 15 µM; hits give high values

Sequence of NAD-dependent protein deacylase sirtuin-5, mitochondrial (Homo sapiens) (Q9NXA8 whole entry, looked up): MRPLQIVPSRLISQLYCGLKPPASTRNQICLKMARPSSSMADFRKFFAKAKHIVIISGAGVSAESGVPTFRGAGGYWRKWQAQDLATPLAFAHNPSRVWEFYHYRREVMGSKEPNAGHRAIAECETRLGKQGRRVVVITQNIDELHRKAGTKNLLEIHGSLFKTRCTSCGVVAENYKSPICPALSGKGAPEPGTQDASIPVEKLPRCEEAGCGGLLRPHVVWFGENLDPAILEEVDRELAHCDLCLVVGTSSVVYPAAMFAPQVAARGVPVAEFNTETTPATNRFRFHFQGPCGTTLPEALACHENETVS

SMILES | inhibition
COc1ccc2c3c(n(C)c2c1)[C@@H](CO)N(CC1CC1)CC31CCN(C(=O)c2ccc3c(c2)OCO3)CC1 | 3.18% (inactive)
CC(C)NC(=O)N1CC(=O)N2[C@@H](CO)[C@H](c3ccc(C#CCN(C)C)cc3)[C@@H]2C1 | -1.28% (inactive)
COc1cccc(/C=C2\SC(=S)N(CCCC(=O)N3CCOCC3)C2=O)c1 | -0.302% (inactive)
COc1ccc(CN(C)C[C@H]2OCCCC[C@@H](C)Oc3ccc(NS(=O)(=O)c4ccccc4)cc3C(=O)N([C@@H](C)CO)C[C@@H]2C)cc1 | -2.94% (inactive)
COc1cccc(OCC(=O)Nc2ccccc2C(N)=O)c1 | 29.5% (active)
C[C@H]1CN([C@@H](C)CO)C(=O)Cc2cc(NS(=O)(=O)c3ccccc3)ccc2O[C@H]1CN(C)Cc1ccc(C(=O)Nc2ccccc2N)cc1 | 18.7% (active)
CO[C@@H]1CN(C)C(=O)c2ccc(NC(=O)Nc3ccccc3)cc2OC[C@H](C)N(C(=O)CC2CC2)C[C@@H]1C | 6.27% (inactive)
CCCNC(=S)N1CCC(NC(=O)c2ccc(OC)cc2)CC1 | 2.19% (inactive)
CC(C)NC(=O)N[C@H]1CC[C@@H](CCNC(=O)C2CCC2)O[C@@H]1CO | -0.093% (inactive)
CC(C)(C)c1cc(C(=O)NN)n(Cc2ccc(Cl)cc2Cl)n1 | 1.67% (inactive)
COCC(=O)N1[C@H](CO)[C@@H](c2ccccc2)C12CN(Cc1cc(F)ccc1F)C2 | 19% (active)
C[C@H](NC(=O)[C@H]1N[C@H]2c3ccc(-c4ccc(C(=O)N(C)C)cc4)c(=O)n3C[C@H]2[C@@H]1CO)c1ccccc1 | -55.5% (inactive)
C[C@H](CO)N1C[C@H](C)[C@@H](CN(C)S(=O)(=O)c2cccc(F)c2)Oc2cc(C#CCN(C)C)ccc2S1(=O)=O | 0.005% (inactive)
CN1c2ccc(C3=CCCCC3)cc2[C@@H]2[C@@H](CCN2C(=O)Nc2cc(F)ccc2F)[C@@H]1CO | 1.41% (inactive)
Oc1cccc2cc(-c3ccncc3)cnc12 | -0.877% (inactive)
O=C(C[C@H]1C[C@H]2c3cc(NC(=O)C4CCC4)ccc3O[C@H]2[C@@H](CO)O1)NCc1ccc(Cl)cc1 | 0.855% (active)
O=C(Cc1ccccn1)N1CC(=O)N2[C@H](CO)[C@@H](c3ccc(C#CC4CCCC4)cc3)[C@H]2C1 | 1.82% (inactive)
CCCNC(=O)N1C[C@H](O)COC[C@H]2O[C@@H](CC(=O)NCc3ccncn3)CC[C@@H]21 | 0.03% (inactive)
C[C@H](CO)N1C[C@H](C)[C@@H](CN(C)C)Oc2c(NC(=O)Nc3ccc(F)cc3)cccc2C1=O | -3.52% (inactive)
NC(=O)c1ccc(Nc2ccc3c(c2)CCC3)c([N+](=O)[O-])c1 | 28.4% (active)
CC(=O)N[C@@H]1CC[C@@H](CCNC(=O)C2CC2)O[C@H]1CO | -0.463% (inactive)
CCC(=O)N(C)C[C@@H]1Oc2ncc(C#CCC3CCCC3)cc2C(=O)N([C@@H](C)CO)C[C@H]1C | 2.53% (inactive)
CO[C@H]1CN(C)C(=O)c2cc(NC(=O)C3CC3)ccc2OC[C@H](C)N(C(=O)CN(C)C)C[C@H]1C | 0.163% (inactive)
COc1cccc(S(=O)(=O)N[C@@H]2C=C[C@H](CC(=O)NC3CCC3)O[C@@H]2CO)c1 | -3.76% (inactive)
CN(C)CC(=O)Nc1ccc2c(c1)[C@H]1C[C@H](CC(=O)NCc3ccccc3)O[C@@H](CO)[C@H]1O2 | -5.86% (inactive)
C[C@@H]1CN([C@H](C)CO)C(=O)c2cc(NC(=O)Nc3ccc4c(c3)OCO4)ccc2O[C@@H](C)CCCCO[C@@H]1CN(C)Cc1ccc2c(c1)OCO2 | 15.3% (active)

SMILES | inhibition
C=CCC[C@H](Cc1ccc(F)cc1)C(=O)OC[C@H](C)NC(=O)[C@H](CC=C)CC(=O)N(CCO)Cc1ccccc1 | 16.9% (active)
Cc1ccc(-c2cnc3c(c2)C(=O)N([C@H](C)CO)C[C@H](C)[C@@H](CN(C)C(=O)c2cccc(F)c2)O3)cc1 | -11.3% (inactive)
Cc1cc(/C=N/Nc2ccc([N+](=O)[O-])cn2)c(C)n1-c1cccc(C(=O)O)c1 | 17.7% (active)
CO[C@@H]1CN(C)C(=O)c2cc(NC(=O)C3CCC3)ccc2OC[C@H](C)N(Cc2nccs2)C[C@H]1C | -1.69% (inactive)
O=C(C[C@@H]1CC[C@H]2[C@@H](COC[C@@H](O)CN2Cc2nccs2)O1)NCc1ccc(-c2ccccc2)cc1 | 3.03% (inactive)
CC(=O)c1nc2ccccc2n1Cc1ccccc1 | -2.51% (inactive)
C[C@@H]1CN([C@@H](C)CO)C(=O)c2cc(/C=C/c3ccccc3)cnc2O[C@@H]1CN(C)C(=O)CN(C)C | -20% (inactive)
COc1cnc(SCc2ccc(Cl)c(Cl)c2)nc1Cl | -1.51% (inactive)
CC(C)CC#Cc1ccc2c(c1)O[C@H](CN(C)S(=O)(=O)c1cccc(F)c1)[C@@H](C)CN([C@@H](C)CO)S2(=O)=O | 19.1% (active)
C[C@H]1CN([C@@H](C)CO)S(=O)(=O)c2ccc(C#Cc3ccncc3)cc2O[C@@H]1CN(C)C(=O)Nc1ccc2c(c1)OCO2 | 4.3% (inactive)
Cc1ccc(S(=O)(=O)N(C)C[C@H]2OCCCC[C@@H](C)Oc3ccc(NS(C)(=O)=O)cc3C(=O)N([C@H](C)CO)C[C@@H]2C)cc1 | -1.35% (inactive)
COCC(=O)N(C)C[C@H]1Oc2cc(C#C[C@@H](C)O)ccc2S(=O)(=O)N([C@H](C)CO)C[C@H]1C | -5.34% (inactive)
CCC(=O)N1CC(=O)N2[C@@H](CO)[C@@H](c3ccc(C#CC4CCCC4)cc3)[C@@H]2C1 | -0.876% (inactive)
O=C(Nc1cc(Cl)cc(Cl)c1)N[C@@H]1CC[C@H](CCNS(=O)(=O)c2cccc(F)c2)O[C@H]1CO | 2.03% (inactive)
O=C(CC1CC1)Nc1ccc2c(c1)[C@@H]1C[C@@H](CC(=O)NC3CCCCC3)O[C@@H](CO)[C@@H]1O2 | -2.5% (inactive)
O=C(C[C@H]1CC[C@@H]2[C@H](COC[C@H](O)CN2S(=O)(=O)c2ccc(F)cc2)O1)NCCN1CCCCC1 | -1.86% (inactive)
Cc1ccccc1NC(=O)c1cnn(-c2ccccc2)c1NC(=O)c1ccco1 | 3.74% (inactive)
CO[C@@H](CN(C)C(=O)c1cnccn1)[C@@H](C)CN([C@@H](C)CO)S(=O)(=O)c1ccc(F)cc1 | 3.39% (inactive)
COC(=O)C(CC#Cc1ccc2c(c1)[C@]1(C(=O)N2)[C@H](c2ccc(O)cc2)N2[C@H](c3ccccc3)[C@H](c3ccccc3)OC(=O)[C@H]2[C@@H]1C(=O)NC[C@H](O)c1ccccc1)C(=O)OC | 5.09% (inactive)
CCNC(=O)C[C@@H]1CC[C@@H]2[C@H](COc3ccc(NC(=O)Nc4cccc(C)c4)cc3C(=O)N2C)O1 | -1.08% (inactive)
Cc1cccc(C(=O)NCc2nnc(SC(C)C(=O)Nc3nnc(C)s3)n2C)c1 (stereo unspecified) | 21.7% (active)
O=C(C[C@@H]1CC[C@H](NC(=O)C2CCOCC2)[C@@H](CO)O1)Nc1ccccc1 | -0.611% (inactive)
O=C(C[C@H]1CC[C@H]2[C@@H](COC[C@@H](O)CN2Cc2ccccc2F)O1)NCc1ccccc1F | 3.18% (inactive)
C[C@@H]1CN([C@@H](C)CO)C(=O)c2cc(-c3ccc(C#N)cc3)cnc2O[C@@H]1CN(C)Cc1cccnc1 | -2.7% (inactive)
COCCCNC(=S)N(Cc1ccccc1)Cc1ccc(F)cc1 | 15.1% (active)
Nc1nc2c(ncn2[C@@H]2O[C@H](CNS(=O)(=O)N3CCc4ccccc4C3)[C@@H](O)[C@H]2O)c(=O)[nH]1 | 2.78% (inactive)

SMILES | inhibition
CO[C@@H]1CN(C)C(=O)c2ccc(NS(=O)(=O)c3ccc(Cl)cc3)cc2OC[C@@H](C)N(C)C[C@H]1C | -8.92% (inactive)
C[C@@H]1CN([C@@H](C)CO)C(=O)Cc2cc(NC(=O)Cc3ccccc3)ccc2O[C@@H]1CN(C)Cc1ccc(Oc2ccccc2)cc1 | 15.7% (active)
CO[C@H]1CC[C@H]2CCOc3c(C#N)cccc3C(=O)N(C)CC3(CCCCC3)CC(=O)N(C)C[C@@H]1O2 | -0.489% (inactive)
Cc1nn(-c2ccccc2)c2c1c(C)c(CCC(=O)NCC1CCCO1)c(=O)n2C (stereo unspecified) | 39.7% (active)
COc1ccc(S(=O)(=O)Nc2ccc3c(c2)C(=O)N([C@@H](C)CO)C[C@H](C)[C@H](CN(C)Cc2ccc(C(F)(F)F)cc2)OCCCC[C@@H](C)O3)cc1 | 9.2% (inactive)
Cc1ccc(S(=O)(=O)N(Cc2cc3ccccc3[nH]c2=O)CC2CCCO2)cc1 (stereo unspecified) | 23.6% (active)
Cc1cccc(OCCC(=O)Nc2ccccc2C(N)=O)c1 | -1.74% (inactive)
Cc1ccc(S(=O)(=O)NC[C@H]2CC[C@@H]3[C@@H](CN3Cc3ccccc3C(=O)O)O2)cc1 | -3.22% (inactive)
CN1c2ccc(C3=CCCCC3)cc2[C@@H]2[C@@H](CCN2S(=O)(=O)c2ccccc2F)[C@H]1CO | 3.11% (inactive)
C[C@H]1CN([C@@H](C)CO)C(=O)Cc2cc(NC(=O)Cn3cnnn3)ccc2O[C@@H]1CN(C)Cc1ccc(-c2ccccc2)cc1 | 4.01% (inactive)
C[C@H]1CN([C@@H](C)CO)C(=O)Cc2cc(NS(=O)(=O)c3ccccc3)ccc2O[C@@H]1CN(C)Cc1ccc(C(=O)Nc2ccccc2N)cc1 | -3.96% (inactive)
O=C(Nc1ccc(C(F)(F)F)cc1)N[C@@H]1CC[C@H](CC(=O)N2CCCCC2)O[C@H]1CO | -2.54% (inactive)
C[C@H](CO)N1C[C@H](C)[C@H](CN(C)C(=O)c2cccnc2)Oc2ncc(C3=CCCC3)cc2C1=O | -8.88% (inactive)
C[C@@H]1CN([C@H](C)CO)C(=O)Cc2cc(NC(=O)Cc3ccccc3)ccc2O[C@H]1CN(C)Cc1ccc(Oc2ccccc2)cc1 | 11.3% (inactive)
C[C@H]1CN([C@@H](C)CO)C(=O)c2cc(NC(=O)Cc3cn(C)c4ccccc34)ccc2O[C@@H]1CN(C)Cc1ccc(Cl)c(Cl)c1 | 22.6% (active)
CCC(=O)N1[C@H](C(=O)NC2CCC2)[C@@H](CO)[C@@H]2Cn3c(cccc3=O)[C@@H]21 | -8.06% (inactive)
Cc1ccc(S(=O)(=O)N[C@H]2CC[C@@H](CC(=O)N3CCc4ccccc4C3)O[C@H]2CO)cc1 | -2.83% (inactive)
COC(=O)C[C@H]1CC[C@H]2[C@@H](COc3ccc(NC(=O)C4CC4)cc3C(=O)N2C)O1 | 4.29% (inactive)
C[C@@H]1CN([C@@H](C)CO)S(=O)(=O)c2ccc(/C=C/c3ccccc3)cc2O[C@H]1CN(C)Cc1cccnc1 | 5.97% (inactive)
CO[C@H]1O[C@H](CO)[C@@H](OC(=O)Nc2ccccc2-c2ccccc2)[C@H](OC(=O)Nc2ccccc2)[C@H]1OC(=O)Nc1ccccc1 | 8.45% (inactive)
Oc1c(Cl)cc(Cl)c(Cl)c1Cc1c(O)c(Cl)cc(Cl)c1Cl | 16% (active)
C[C@H]1CN([C@@H](C)CO)C(=O)c2cc(C#CC3CCCCC3)cnc2O[C@H]1CN(C)S(=O)(=O)c1ccccc1 | 13.2% (inactive)
C[C@@H]1CN([C@H](C)CO)C(=O)c2cccc(NS(C)(=O)=O)c2O[C@@H]1CN(C)S(=O)(=O)c1cccs1 | 1.65% (inactive)
O=C(C[C@@H]1C[C@H]2c3cc(NS(=O)(=O)c4ccc(F)cc4)ccc3O[C@H]2[C@@H](CO)O1)NCc1ccccc1F | 2.14% (inactive)
